DT40 TDP1 CPT – growth inhibition of DT40 Tdp1-/-;hTDP1 cells with camptothecin (screen for TDP1 inhibitors) | chicken DT40 Tdp1-/-;hTDP1 cells + 20 nM CPT, ATP luminescence, 48 h | Potency, µM (doses to about 46.2 µM), for inactives: top-dose activity change, negative = growth inhibition, most hits filed as inhibitors | hit rate 12% among 420,000; further: potency means the concentration at half of the fitted maximal effect; nearly all actives have a fitted effect of over 55% in size
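Chicken DT40 Tdp1-/- cells complemented with human TDP1, 400 cells/well, exposed to compounds plus 20 nM camptothecin for at least 48 h at 37 C; viability read as ATP content by CellTiter-Glo luminescence.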
HT1080 IDH1KD tx – HT-1080 IDH1 knockdown cell toxicity (counter line); AID 686971; hit rate 2% among 360,000; HT-1080 IDH1 knockdown viability, ATP luminescence, 48 h; Potency, µM (titrated, usually from 46.1 µM), for the others: at the highest dose activity, negative = toxicity, actives largely listed as cytotoxic;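 further: potency means the concentration at half of the fitted maximal effect; 0% = DMSO wells and -100% = cell-free medium wells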
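Cytotoxicity counter-line: IDH1KD HT-1080, 48 h, CellTiter-Glo. Curves classed by r2, magnitude and activity.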
IL-1B inflam inh – blocks inflammasome-driven IL-1 beta release; THP-1 LPS/ATP IL-1B secretion, AlphaLISA, 16 h; active compounds read low; activity change, % at 57.5 µM; hit rate 4.7% among 360,000; in the data active means activity change below about -50%; inconclusive means mostly about -30% to -49%
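Secreted IL-1B measured by AlphaLISA bead assay after 16 h compound exposure of THP-1 cells; compounds (final up to 57.5 uM) added 1 h before LPS (250 ng/mL) and ATP (1.25 mM) stimulation; lower signal means less secretion.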
DT40 TDP1 no CPT – qHTS for Inhibitors of human tyrosyl-DNA phosphodiesterase 1 (TDP1): qHTS in cells in absence of CPT; DT40 Tdp1-/- hTDP1 cells, no CPT, ATP luminescence, 48 h; Potency, µM (series often up to 46.2 µM), inactives show at the top dose activity change, negative = growth inhibition, hits mostly inhibitors; hit rate 15% among 420,000; AID 686978, 2013; further: potency means the concentration at half of the fitted maximal effect; nearly all actives have a fitted effect of over 55% in size
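Chicken DT40 Tdp1-/- cells complemented with human TDP1, screened without camptothecin (DMSO vehicle only), 400 cells/well. Compounds pin-transferred, cells incubated at 37 °C for at least 48 hr. Growth read as ATP-dependent luminescence (CellTiter-Glo, 30 min at RT).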
12-LOX inh – ALOX12 (human) lipoxygenase inhibition; Potency, µM (top dose mostly 108 µM), for inactives: at the highest dose activity change, negative = inhibition, hits mostly inhibitors; hit rate 1.1% among 580,000; P18054; purified 12hLO, xylenol orange hydroperoxide absorbance; further: potency means the concentration at half of the fitted maximal effect
Target sequence (P18054 whole entry, looked up): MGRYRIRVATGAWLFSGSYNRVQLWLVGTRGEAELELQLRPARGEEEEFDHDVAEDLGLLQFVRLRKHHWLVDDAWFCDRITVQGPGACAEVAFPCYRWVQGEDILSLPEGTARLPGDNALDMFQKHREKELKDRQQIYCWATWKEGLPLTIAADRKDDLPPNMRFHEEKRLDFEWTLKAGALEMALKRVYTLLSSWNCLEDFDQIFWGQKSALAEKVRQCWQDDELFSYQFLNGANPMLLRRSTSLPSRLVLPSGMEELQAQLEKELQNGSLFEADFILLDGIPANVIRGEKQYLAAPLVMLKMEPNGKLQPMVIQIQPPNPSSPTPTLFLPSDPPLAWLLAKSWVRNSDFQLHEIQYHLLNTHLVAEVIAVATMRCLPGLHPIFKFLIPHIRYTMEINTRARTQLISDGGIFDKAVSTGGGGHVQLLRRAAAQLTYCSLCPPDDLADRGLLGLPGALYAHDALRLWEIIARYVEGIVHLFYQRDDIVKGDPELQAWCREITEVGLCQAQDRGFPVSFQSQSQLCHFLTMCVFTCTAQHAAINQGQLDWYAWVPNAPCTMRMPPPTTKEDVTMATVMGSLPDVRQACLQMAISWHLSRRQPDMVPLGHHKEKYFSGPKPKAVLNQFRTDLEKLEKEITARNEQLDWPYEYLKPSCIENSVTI
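Purified human 12hLO at 150 nM in 25 mM Hepes, 0.01% Triton X-100, pH 7.0, preincubated 15 min at room temperature with compound. Reaction started with 40 uM arachidonic acid, 30 min at room temperature. Hydroperoxide measured by Fe-xylenol orange, 573/405 nm absorbance ratio.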
HT1080-NT tox – kills 2HG-producing HT-1080-NT fibrosarcoma cells; HT-1080-NT fibrosarcoma viability, CellTiter-Glo ATP luminescence, 48 h; Potency, µM (highest dose often 46.1 µM), for the others: at the top dose activity, negative = less viability, actives largely listed as cytotoxic; hit rate 1.6% among 360,000;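 further: NT is the 2HG producing partner of a matched IDH1 knockdown line; potency means the concentration at half of the fitted maximal effect; 0% = DMSO-treated cells and -100% = media-only wells without cells; nearly all actives have a fitted effect of over 55% in size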
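Fibrosarcoma NT cells, 750 per well in 5% FBS RPMI, were exposed to compound for 48 hours. Viability: CellTiter-Glo luminescence.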
Starred values were filed as active, the others as inactive; ? = inconclusive; · = no result shown; [ ] = another dose, or the depositor's remark. This is one part of a sample in which hits are shown more often than they occur. Unless noted, the call rests on the fitted dose curve; in most records, active means well fitted curve in the direction sought with a large enough effect; inconclusive means small, poorly fitted or top-dose-only effect, or another doubt; inactive means no such curve, though single readings can be large; an effect the other way counts as inactive or inconclusive. Unless noted, on the % scale 0 is the no-effect control and ±100 the full control effect.

SMILES | DT40 TDP1 CPT | HT1080 IDH1KD tx | IL-1B inflam inh | DT40 TDP1 no CPT | 12-LOX inh | HT1080-NT tox
CC(C#N)On1c(SC(C)C#N)nc2ccccc2c1=O (stereo not given) | -3% | 0% | 12 | -2% | 0% | 0%
COc1c(C)cc(C(O)c2ncc(-c3ccccc3C(F)(F)F)[nH]2)cc1C (stereo not given) | ? | -15% | -12 | ? | 1% | -16%
Nc1cccc2c1C(=O)N(C(=O)/C=C/c1cccc(F)c1)C2=O | ? | 16µM* | -70* | ? | ? | 18µM*
Cc1ccc(C)c(N2CCN(C3CCCCC3NS(=O)(=O)c3ccccc3)CC2)c1 (stereo not given) | 7.3µM* | 0% | 150 | 4.6µM* | · | 9%
Cc1ccc(-c2cc(C(=O)Nc3cc(F)ccc3F)c3ccccc3n2)o1 | · | · | · | · | 7.9µM* | ·
CCOC(=O)c1ccc(-c2cccc(-c3cc(=O)oc4cc(OC)cc(OC)c34)c2)cc1 | ? | 8% | 19 | ? | · | 1%
COc1ccc(NC(=O)CSc2nc3ccccc3nc2Cc2ccc(C)cc2)cc1Cl | 13µM* | · | · | ? | -20% | ·
COc1ccccc1NC(=O)N(C)C[C@@H]1OCc2ccccc2-c2c(n(C)c3ccccc23)C(=O)N([C@H](C)CO)C[C@@H]1C | 21µM* | 11% | -30 | 23µM* | -19% | -12%
CC(C)(C)NC(=O)COC(=O)c1ccc(NC(=O)CC#N)cc1 | 1.5µM* | 3% | 41 | -5% | -18% | 6%
CC(C)(C)OC(=O)N1CCC(c2c(C(=O)NCCN3CCc4ccccc4C3)cnn2-c2ccc(F)cc2F)CC1 | 21µM* | · | · | 12µM* | -18% | ·
COc1ccc(/C=N/Nc2nc(-c3cccnc3)nc3ccccc23)cc1OC | 16µM* | -25% | -52* | 3.7µM* | 484% | -14%
CCCNC(=O)NCC(=O)N1CCCCCCNC(=O)CC1c1ccccc1 (stereo not given) | · | · | · | · | 16% | ·
Cc1cccc(CNC(=O)C2CCCN(c3cnc4nc(C)c(C)nc4c3)C2)c1 (stereo not given) | · | · | · | · | -10% | ·
Cc1cccc(OCC(=O)N2CCC(c3n[nH]c(=O)n3-c3ccccc3)CC2)c1 | · | · | · | · | 1% | ·
COc1ccccc1NC(=O)c1c(C)oc2ccn(Cc3ccc(F)cc3)c(=O)c12 | · | · | · | · | 32% | ·
COCCCn1c(C(=O)Nc2ccc3c(c2)OCO3)cc2c(=O)n3cccc(C)c3nc21 | ? | 14% | -3 | 12µM* | -28% | 8%
COc1ccc(C2(c3ccc(OC)cc3)NC(=O)N(CC(=O)Nc3cc(C)ccc3OC)C2=O)cc1 | 18µM* | ? | -16 | ? | -3% | -19%
CCOc1ccc2[nH]c(=O)c(CN(Cc3ccccc3)C(=O)N3CCCC3)cc2c1 | 21µM* | 4% | -18 | ? | 0% | 5%
COC(=O)[C@@]1(Cc2ccccc2)[C@H]2C(=O)N(C)C(=O)[C@H]2[C@H]2CN=C(SCC3CC3)N21 | 3.7µM* | -1% | -5 | -19% | ? | -1%
CCOC(=O)C(=CNc1cccnc1Oc1ccc(C)c2c1CCC2)C(=O)OCC | 15µM* | 8% | -15 | 21µM* | ? | 13%
Cc1nn(-c2ccc(Cl)cc2)c(Cl)c1/C=C(\C#N)C(N)=O | ? | -16% | -6 | ? | ? | -15%
CCOC(=O)CSc1nc2c(sc3ccccc32)c(=O)n1Cc1ccc(OC)cc1 | -27% | · | · | ? | 0% | ·
CCOC(=O)c1c(C)n(C)c2c(C)cc(O)c(OC(=O)CC)c12 | 7.3µM* | 1%[9.24 µM] | -4 | ? | 53% | 9%
Cc1nc2sccn2c(=O)c1S(=O)(=O)Nc1ccc(N2CCOCC2)c(Cl)c1 | 18µM* | -3% | 33 | 29µM* | 8% | 6%
Clc1ccc(CON/C=N/c2ncnc3sccc23)c(Cl)c1 | 13µM* | -8% | ? | 10µM* | -9% | -16%
SMILES | DT40 TDP1 CPT | HT1080 IDH1KD tx | IL-1B inflam inh | DT40 TDP1 no CPT | 12-LOX inh | HT1080-NT tox
COc1ccc(CC(=O)NCC(c2ccc(Cl)cc2)N2CCOCC2)cc1 (stereo not given) | -9% | · | · | -20% | 6% | ·
CC(=O)c1c(C(C)=O)c(C)n(NC(=O)c2ccccc2Cl)c1C | -25% | -10% | 7 | -13% | -31% | -7%
COc1ccccc1-c1oc2ccccc2c(=O)c1OC | 6.7µM* | · | · | ? | · | ·
O=C(c1ccc2nc[nH]c2c1)N1CCC(c2nc(-c3ccccc3)no2)C1 (stereo not given) | · | · | · | · | 22% | ·
C=CC[C@@H](CC(=O)N(CCO)Cc1ccccc1)C(=O)N[C@@H](COC(=O)[C@@H](CC=C)Cc1ccc(F)cc1)Cc1ccccc1 | 21µM* | ? | -68* | 21µM* | -18% | ?
Cc1cccc(NC(=O)CSc2nnc(-c3ccco3)c(-c3ccco3)n2)c1C | -7% | -4% | -87* | ? | · | 9%
CCCCC(=O)OC1CCC2C3CCc4cc(O)ccc4C3CCC12C (stereo not given) | ? | ? | 1 | 18µM* | ? | ?
CCOc1ccc2c(c1)c1nnc(SCC(=O)NC3CC3)nc1n2C | -21% | -5% | 6 | ? | 11% | 2%
COc1ccc(C2CC(=O)Nc3ccsc32)cc1OCC(N)=O (stereo not given) | · | · | · | · | 3% | ·
Cc1ccc(F)c(S(=O)(=O)NC[C@@H]2CCNC[C@H]2O)c1 | · | · | · | · | -6% | ·
CN(C)c1cccc(-c2cc(-c3cn[nH]c3)c3cncn3c2)c1 | · | · | · | · | 29%[176 µM] | ·
CN(Cc1ccccc1C(F)(F)F)CC1CCCCC1 | · | · | · | · | 60%[176 µM] | ·
Cc1ccccc1N(C)C1CN(Cc2ccc(C#N)cc2)C1 | · | · | · | · | 37%[176 µM] | ·
COc1ccc(C2CCCN2C(=S)Nc2ccc(C)cc2C)cc1OC (stereo not given) | -23% | -11% | -15 | 26µM* | 0% | 4%
Cc1ccc(NS(=O)(=O)c2ccc(CCC(=O)O)cc2)cc1S(=O)(=O)N1CCCCC1 | · | · | · | · | 3% | ·
CCCc1nnc(C[C@@H]2C[C@@H](C(C)C)[C@H](CN3CCN(c4ncccn4)CC3)C=C2C)o1 | · | · | · | · | 48% | ·
CCCCn1c(N)c(N(CC)C(=O)CCNC(=O)NC23CC4CC(CC(C4)C2)C3)c(=O)[nH]c1=O | 18% | -3% | -12 | 1% | 0% | -7%
CCC(C)n1c(=N)c(C(=O)NCc2ccccc2)cc2c(=O)n3cc(C)ccc3nc21 (stereo not given) | ? | · | · | 16µM* | ? | ·

Compound activity deposited in PubChem by National Center for Advancing Translational Sciences (NCATS).
